Seven molecules from PubChem BioAssay (Tox21) can be followed below.

Several values for one entry are separate records, joined by “and”; a condition that tells them apart may be missing. Equal entries are not always repeated. Results filed as inconclusive are left out. Where a structure was tested more than once in an assay, its records may differ in their call. Activity calls are given as the source filed them. Unless noted, the call rests on the fitted dose curve.

Experiment [1] in a line: Nuclear factor erythroid 2-related factor 2/antioxidant responsive element (Nrf2/ARE) small molecule agonists: qHTS cell viability counter screen in human keratinocytes (AID 1919968; active means well fitted curve in the direction sought with a large enough effect in the repeat runs; an effect the other way counts as inactive or inconclusive; further: nearly all actives have a fitted effect of over 55% in size). The method in brief: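 Fluorescence read-out from CellTiter-Fluor after 1 h at 37 C. Wells held HaCaT-derived ARE-luciferase reporter cells (1,500/well) treated 23 h with DMSO-dissolved compounds. Run in the same wells as the luciferase agonist read.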
(In general: In qHTS, concentration-response curves come from the screen itself.)

Experiment [2] is described as follows: Nuclear factor erythroid 2-related factor 2/antioxidant responsive element (Nrf2/ARE) small molecule agonists: luciferase reporter gene qHTS assay in human keratinocytes (AID 1919969). Further: nearly all actives have a fitted effect of over 35% in size. Further: potency means the concentration at half of the fitted maximal effect. A general note: In a reporter assay the amount or activity of a reporter protein is the signal.
Experiment [3] concerns the target Gonadotropin-releasing hormone receptor (Homo sapiens) (UniProt P30968). Description: Human gonadotropin-releasing hormone receptor (GnRHR) small molecule agonists, calcium flux assay in GnRHR-HEK293 cells (AID 1920063). Further: nearly all actives have a fitted effect of over 35% in size. The gist of the method:
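Calcium-dye fluorescence, Ex/Em=480/540, recorded every 1 sec over 3 min after compound addition to GnRHR-HEK293 cells. Cells had been seeded 18 hours earlier and dye-loaded for 1 hour at 37 C. Fifteen concentrations, triplicates.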
(A change in cytosolic calcium serves as a functional read-out for many receptors and channels.)

Experiment [4] deals with KiSS-1 receptor (Homo sapiens) (UniProt Q969F8). Description: Human kisspeptin (KISS1R) small molecule agonists, calcium flux assay in KISS1R-HEK293 cells (AID 1920064; active means well fitted curve in the direction sought with a large enough effect in the repeat runs; an effect the other way counts as inactive or inconclusive). The gist of the method: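 Calcium flux read-out: kinetic fluorescence at Ex/Em=480/540, 1 s intervals over 3 min, after pin-tool compound addition to dye-loaded KISS1R-HEK293 cells. Fifteen concentrations, triplicates.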

A short description of experiment [5]: G protein-coupled receptor (GPCR) small molecule agonists, calcium flux assay: HEK293 wild type cell line counter screen (AID 1920065). The method in brief: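 Agonist mode; 18 h seeding at 37 C, 1 h dye load at 37 C; compounds pinned from DMSO, ATP as positive control; kinetic fluorescence 480/540 nm, 3 min, 1 s reads; 15 concentrations, triplicate.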
The nature of experiment [6]: p53 small molecule agonists, cell-based qHTS assay with human liver microsomes: qHTS cell viability counter screen (AID 1963579). Further: nearly all actives have a fitted effect of over 45% in size. The gist of the method:
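Tox21 library compounds, delivered from DMSO stocks, were tested on p53RE-bla cells together with 0.5 mg/mL human liver microsomes and 0.5 mg/mL NADPH (final) over 16 h at 37 C; CellTiter-Glo luminescence served as the cytotoxicity measure.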

Experiment [7] in a line: p53 small molecule agonists, cell-based qHTS assay with rat liver microsomes: qHTS cell viability counter screen (AID 1963580). Further: nearly all actives have a fitted effect of over 45% in size. The method in brief: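 Rat liver microsome (0.5 mg/mL final) and NADPH (0.5 mg/mL final) co-incubation with compounds for 16 h at 37 C on HCT-116 p53RE-bla cells; cytotoxicity taken from intracellular ATP luminescence.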
Experiment [8] is described as follows: p53 small molecule agonists, cell-based qHTS assay: qHTS cell viability counter screen (AID 1963581). Further: nearly all actives have a fitted effect of over 45% in size. The method in brief:
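Cytotoxicity read-out: ATP-based luminescence (CellTiter-Glo, 30 min RT) measured in the same wells as the p53 reporter assay, HCT-116 p53RE-bla cells, 16 h compound exposure at 37 C.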

Experiment [9] deals with 5-hydroxytryptamine receptor 2A (Homo sapiens) (UniProt P28223). Put plainly: 5-hydroxytryptamine receptor 2A (HTR2A) small molecule agonists, cell-based qHTS assay (AID 1963587). Further: nearly all actives have a fitted effect of over 30% in size. Further: potency means the concentration at half of the fitted maximal effect. The method in brief: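 Kinetic calcium-flux fluorescence (2 min, 1 sec intervals) after compound addition in agonist mode. HTR2A-CHO cells were cultured 18 h, then dye-loaded 1 h at 37 C.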
Experiment [10] deals with Muscarinic acetylcholine receptor M1 (Homo sapiens) (UniProt P11229). Description: Cholinergic receptor muscarinic 1 (CHRM1) small molecule antagonists, cell-based qHTS assay (AID 1963588). Further: nearly all actives have a fitted effect of over 40% in size. The gist of the method:
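Compounds were tested at 15 concentrations in three independent runs. Dye-loaded CHRM1-CHO cells were exposed 5 min at room temperature before stimulation by acetylcholine added at 50nM. Intracellular calcium was read kinetically on FDSS for 3 min.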

Experiment [11] shares this target. Description: Cholinergic receptor muscarinic 1 (CHRM1) small molecule agonists, cell-based qHTS assay (AID 1963589). Further: nearly all actives have a fitted effect of over 35% in size. The gist of the method:
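Calcium flux read-out: kinetic fluorescence at 1 sec intervals after pin-tool compound addition to dye-loaded CHRM1-CHO cells (human M1). Agonist mode; 15 concentrations tested in triplicate independent runs.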

A short description of experiment [12]: cAMP Responsive Elements (CRE) small molecule agonists, cell-based qHTS assay (AID 1963590). The gist of the method: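 Beta-lactamase reporter readout: LiveBLAzer B/G FRET substrate, 2 h at room temperature, added after 3 h compound treatment of CRE-bla HEK 293T cells at 37 C/5% CO2.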
The nature of experiment [13]: cAMP Responsive Elements (CRE) small molecule antagonists, cell-based qHTS assay (AID 1963591; active means well fitted inhibition curve with a large enough effect in the signal ratio in the repeat runs, not every such curve was filed as active; the % refers to the signal ratio). The method in brief:
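HEK293T CRE-bla; 18 h preincubation; compound pin-transfer; NKH477 0.25 uM final, 3 h, 37 C; LiveBLAzer FRET substrate 2 h RT.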

Experiment [14] deals with Beta-2 adrenergic receptor (Homo sapiens) (UniProt P07550). Description: Adrenergic beta2 receptor (ADRB2) small molecule antagonists, cell-based qHTS assay (AID 1963592). Further: series mostly up to about 92 µM; nearly all actives have a fitted effect of over 50% in size. The method in brief:
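Assay format: CHO-ADRB2 cells, 18-20hr seeding at 37C/5% CO2, then compound plus 1nM isoproterenol agonist mix for 0.5hr RT. Homogeneous time-resolved fluorescence cAMP detection after 1hr, expressed as 665/615 nm ratio.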

For experiment [15] the target is unchanged. Description: Adrenergic beta2 receptor (ADRB2) small molecule agonists, cell-based qHTS assay (AID 1963593).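 Further: CHO cells stably overexpressing human ADRB2.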 The method in brief:
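CHO cells stably over-expressing ADRB2 were plated overnight at 37C, then dosed with compounds plus a stimulation mix containing 100uM IBMX and 25uM Ro-20-1724 for 0.5hr at room temperature. cAMP was measured by HTRF competition, 1hr.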

In experiment [16] the target is D(2) dopamine receptor (Homo sapiens) (UniProt P14416). Description: Dopamine D2 receptor (DRD2) small molecule agonists, cell-based qHTS assay (AID 1963594). Further: nearly all actives have a fitted effect of over 35% in size. The gist of the method:
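cAMP accumulation in DRD2-HEK293 cells measured by HTRF after 1 h detection; compounds added 10 min before NKH477 (200nM […]) forskolin-analogue stimulation, 30 min at room temperature, with Ro20-1724 present at 0.1 mM final.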

For experiment [17] the target is unchanged. Description: Dopamine D2 receptor (DRD2) small molecule antagonists, cell-based qHTS assay (AID 1963595; active means well fitted inhibition curve with a large enough effect in the signal ratio in the repeat runs, with a control signal flat; the % refers to the signal ratio). The gist of the method:
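HEK293 cells stably expressing DRD2 were preincubated with 0.1 mM Ro20-1724, then with compound for 10 min at room temperature. Cells were stimulated with 200 nM NKH477 plus 12 nM quinpirole for 30 min, and cAMP was read by HTRF.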

Experiment [18] has as its target 5-hydroxytryptamine receptor 2A (Homo sapiens) (UniProt P28223). Put plainly: 5-hydroxytryptamine receptor 2A (HTR2A) small molecule antagonists, cell-based qHTS assay (AID 1963586). Further: nearly all actives have a fitted effect of over 45% in size. The method in brief: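 CHO cells stably expressing human HTR2A were plated for 18 h at 37 C, then loaded with calcium dye for 1 h. Compounds were preincubated 5 min at room temperature before DOI (4 nM solution) was added. Kinetic fluorescence was read for 3 min.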

KiSS-1 receptor (Homo sapiens), sequence (Q969F8 whole entry, looked up): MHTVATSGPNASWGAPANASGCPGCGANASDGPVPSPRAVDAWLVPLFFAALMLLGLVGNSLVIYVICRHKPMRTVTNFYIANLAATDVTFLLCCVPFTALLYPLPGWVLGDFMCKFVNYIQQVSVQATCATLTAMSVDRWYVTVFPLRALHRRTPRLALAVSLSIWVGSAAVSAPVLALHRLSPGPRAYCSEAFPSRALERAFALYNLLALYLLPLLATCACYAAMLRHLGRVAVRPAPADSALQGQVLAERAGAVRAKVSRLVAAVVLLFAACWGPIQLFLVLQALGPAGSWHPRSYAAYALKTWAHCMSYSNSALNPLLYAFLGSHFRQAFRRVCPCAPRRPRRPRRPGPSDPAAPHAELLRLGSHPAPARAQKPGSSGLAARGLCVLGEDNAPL
Gonadotropin-releasing hormone receptor (Homo sapiens), sequence (P30968 whole entry, looked up): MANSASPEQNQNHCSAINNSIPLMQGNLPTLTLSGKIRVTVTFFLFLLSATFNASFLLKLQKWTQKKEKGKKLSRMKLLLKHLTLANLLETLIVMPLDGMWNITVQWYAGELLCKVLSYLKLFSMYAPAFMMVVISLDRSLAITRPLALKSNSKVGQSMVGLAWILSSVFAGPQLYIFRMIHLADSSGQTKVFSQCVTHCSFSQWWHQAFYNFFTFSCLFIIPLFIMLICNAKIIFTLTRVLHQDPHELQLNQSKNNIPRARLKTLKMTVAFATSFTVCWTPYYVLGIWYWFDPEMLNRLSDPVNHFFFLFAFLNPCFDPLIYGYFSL
Muscarinic acetylcholine receptor M1 (Homo sapiens), sequence (P11229 whole entry, looked up): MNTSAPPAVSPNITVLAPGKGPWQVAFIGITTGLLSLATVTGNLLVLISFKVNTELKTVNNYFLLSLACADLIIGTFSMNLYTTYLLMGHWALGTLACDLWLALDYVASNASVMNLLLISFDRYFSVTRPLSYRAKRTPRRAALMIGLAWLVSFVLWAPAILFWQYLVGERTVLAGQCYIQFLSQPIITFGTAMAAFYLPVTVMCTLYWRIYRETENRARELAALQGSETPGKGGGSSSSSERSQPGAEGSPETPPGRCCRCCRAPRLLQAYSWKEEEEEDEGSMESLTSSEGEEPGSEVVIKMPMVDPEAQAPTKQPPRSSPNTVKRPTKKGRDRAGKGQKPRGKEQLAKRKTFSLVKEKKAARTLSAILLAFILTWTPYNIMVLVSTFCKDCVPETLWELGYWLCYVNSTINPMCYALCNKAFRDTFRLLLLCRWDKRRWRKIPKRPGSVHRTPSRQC
D(2) dopamine receptor (Homo sapiens), sequence (P14416 whole entry, looked up): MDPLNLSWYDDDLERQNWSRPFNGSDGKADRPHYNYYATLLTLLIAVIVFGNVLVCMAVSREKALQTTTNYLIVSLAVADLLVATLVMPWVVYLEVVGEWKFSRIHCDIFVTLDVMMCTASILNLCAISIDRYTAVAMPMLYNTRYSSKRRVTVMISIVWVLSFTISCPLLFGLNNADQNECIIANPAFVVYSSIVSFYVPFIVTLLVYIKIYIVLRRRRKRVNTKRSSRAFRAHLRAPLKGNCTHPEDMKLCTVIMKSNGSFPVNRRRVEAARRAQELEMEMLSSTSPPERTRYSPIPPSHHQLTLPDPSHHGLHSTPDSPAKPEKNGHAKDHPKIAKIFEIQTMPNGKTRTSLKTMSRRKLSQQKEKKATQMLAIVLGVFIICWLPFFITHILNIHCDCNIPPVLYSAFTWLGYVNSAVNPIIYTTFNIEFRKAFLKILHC
Beta-2 adrenergic receptor (Homo sapiens), sequence (P07550 whole entry, looked up): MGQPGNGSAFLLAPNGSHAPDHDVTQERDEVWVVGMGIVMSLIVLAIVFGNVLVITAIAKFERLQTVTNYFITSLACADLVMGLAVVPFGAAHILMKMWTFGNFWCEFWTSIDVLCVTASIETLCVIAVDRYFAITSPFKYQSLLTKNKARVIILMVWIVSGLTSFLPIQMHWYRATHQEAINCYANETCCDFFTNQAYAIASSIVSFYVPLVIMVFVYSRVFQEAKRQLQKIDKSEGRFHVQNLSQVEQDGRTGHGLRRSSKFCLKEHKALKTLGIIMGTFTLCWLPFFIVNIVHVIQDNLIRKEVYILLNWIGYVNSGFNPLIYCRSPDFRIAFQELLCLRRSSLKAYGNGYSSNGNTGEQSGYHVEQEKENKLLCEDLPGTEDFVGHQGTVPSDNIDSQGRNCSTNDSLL
5-hydroxytryptamine receptor 2A (Homo sapiens), sequence (P28223 whole entry, looked up): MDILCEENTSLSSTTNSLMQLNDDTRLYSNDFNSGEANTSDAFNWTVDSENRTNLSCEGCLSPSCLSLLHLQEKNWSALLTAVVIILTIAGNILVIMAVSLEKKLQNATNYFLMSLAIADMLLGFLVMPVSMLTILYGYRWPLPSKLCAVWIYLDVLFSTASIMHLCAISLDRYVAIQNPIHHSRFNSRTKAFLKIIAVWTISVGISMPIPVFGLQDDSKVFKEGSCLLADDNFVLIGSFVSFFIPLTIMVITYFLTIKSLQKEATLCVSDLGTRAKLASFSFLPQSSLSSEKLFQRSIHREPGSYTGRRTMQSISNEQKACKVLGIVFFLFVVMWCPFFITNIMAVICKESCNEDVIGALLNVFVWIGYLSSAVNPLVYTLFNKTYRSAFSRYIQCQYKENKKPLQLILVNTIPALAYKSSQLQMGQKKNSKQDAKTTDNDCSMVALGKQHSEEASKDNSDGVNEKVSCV

As for `O=C(NC(=O)c1c(F)cccc1F)Nc1ccc(Cl)cc1`, the Potency entry in [1], in [2], in [3], in experiment [4], in experiment [5] and in experiment [6] was “inactive” in each case. The Potency result in experiment [7], in experiment [8], in experiment [9], in experiment [10], in experiment [11] and in experiment [12] was “inactive” in each case. Also, the Potency result in [13], in experiment [14], in experiment [15], in experiment [16] and in experiment [17] was “inactive” each time.

Regarding `O=c1nc(O)n(Cl)c(=O)n1Cl`, the Potency result in experiment [1], in experiment [2], in experiment [3], in [4], in [5] and in experiment [6] was “inactive” each time. The Potency result in [7], in experiment [18], in experiment [9], in experiment [10], in [11] and in [12] was “inactive” each time. Besides, the Potency entry in experiment [14], in experiment [15], in [16] and in experiment [17] was “inactive” each time.

As to `CC(=O)/C=C/c1ccccc1`, the Potency result in experiment [1], in experiment [3], in [4], in experiment [5], in [6] and in experiment [7] was “inactive” each time. Also, the Potency entry in experiment [8], in experiment [18], in [9], in experiment [11], in [12] and in experiment [13] was “inactive” throughout. Further, the Potency entry in experiment [14], in experiment [15], in experiment [16] and in [17] was “inactive” in each case. Further, the Potency in experiment [2] was 60 µM (active) and inactive.

For `O=Cc1cccc(Oc2ccccc2)c1`, the Potency result in experiment [1], in [2], in [3], in [4], in experiment [5] and in [6] was “inactive” throughout. In addition, the Potency result in experiment [8], in experiment [18], in experiment [9], in experiment [10], in [11] and in experiment [12] was “inactive” each time. Moreover, the Potency result in experiment [13], in experiment [14], in experiment [15], in experiment [16] and in experiment [17] was “inactive” in each case.

As for `COc1ccc(N)cc1N`, the Potency result in experiment [1], in experiment [3], in experiment [4], in experiment [5], in experiment [6] and in [7] was “inactive” throughout. Also, the Potency result in experiment [8], in experiment [18], in [10], in experiment [11], in experiment [13] and in experiment [15] was “inactive” throughout. For the same molecule, the Potency result in experiment [16] and in [17] was “inactive” throughout. Besides, the Potency in [2] is 25.1 µM (active) and 33 µM (active); in experiment [9] it was 22.6 µM (active) and inactive.

In the case of `CCC(C)(CC)c1cc(NC(=O)c2c(OC)cccc2OC)on1`, the Potency result in experiment [1], in [2], in [3], in experiment [4], in [5] and in [6] was “inactive” throughout. The Potency entry in experiment [7], in [8], in experiment [18], in experiment [9], in experiment [10] and in experiment [11] was “inactive” in each case. Also, the Potency entry in experiment [13], in [14], in [16] and in [17] was “inactive” in each case.

For `O=C(O)CCl`, the Potency result in experiment [1], in experiment [2], in experiment [3], in experiment [4], in [5] and in experiment [6] was “inactive” each time. Besides, the Potency result in [7], in experiment [18], in [9], in [10], in experiment [11] and in [12] was “inactive” in each case. Moreover, the Potency result in experiment [13], in experiment [14], in [15], in [16] and in [17] was “inactive” throughout.
